# Experimental data taken from PubChem BioAssay (EPA / NIEHS).
# Inconclusive results are not listed. Calls of active or inactive are those of the source. How the source made its calls: active means hit-call score of the fitted dose curve at least 0.9, where 1 is the maximum; inconclusive means response in the unintended direction; inactive means score below 0.9.
# Key:
# [1] = biological target: human Protein Tyrosine Phosphatase Receptor Type F (PTPRF), PTPRF (gene 5792) (UniProt P10586); experiment: NVS_ENZ_hPTPRF: NovaScreen (NVS) Enzymatic Assay for human Protein Tyrosine Phosphatase Receptor Type F (PTPRF) (AID 2283213)
# Method in brief: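 Cell-free fluorescence enzyme assay with recombinant protein and substrate; product separated by electrophoretic mobility shift. Read 1 h after dosing, single 25 uM duplicate screen, then concentration-response up to 50 uM; loss of signal vs DMSO.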
# [2] = biological target: human Protein Tyrosine Phosphatase Receptor Type M (PTPRM), PTPRM (gene 5797) (UniProt P28827); experiment: NVS_ENZ_hPTPRM: NovaScreen (NVS) Enzymatic Assay for human Protein Tyrosine Phosphatase Receptor Type M (PTPRM) (AID 2283215)
# Method in brief: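 Read-out is fluorescence after electrophoretic separation of substrate and product, taken 1.33 h post-dosing with recombinant enzyme. Compounds screened at 25 uM in duplicate, then concentration series for actives; activity as signal loss relative to DMSO.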
# [3] = biological target: human Sirtuin 2 (SIRT2), SIRT2 (gene 22933) (UniProt Q8IXJ6); experiment: NVS_ENZ_hSIRT2: NovaScreen (NVS) Enzymatic Assay for human Sirtuin 2 (SIRT2) (AID 2283217)
# human Sirtuin 2 (SIRT2), SIRT2 (gene 22933), sequence (Q8IXJ6 whole entry, looked up): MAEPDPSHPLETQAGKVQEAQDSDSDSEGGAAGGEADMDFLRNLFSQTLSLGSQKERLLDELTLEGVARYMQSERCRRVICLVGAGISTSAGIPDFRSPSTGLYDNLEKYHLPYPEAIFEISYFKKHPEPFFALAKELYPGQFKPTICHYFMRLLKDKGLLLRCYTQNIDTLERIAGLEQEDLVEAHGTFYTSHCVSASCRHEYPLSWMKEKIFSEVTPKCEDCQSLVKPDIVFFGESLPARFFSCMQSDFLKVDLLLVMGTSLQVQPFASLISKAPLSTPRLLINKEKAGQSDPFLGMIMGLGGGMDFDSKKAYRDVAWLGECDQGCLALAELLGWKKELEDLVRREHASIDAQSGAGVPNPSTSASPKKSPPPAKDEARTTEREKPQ
# Method in brief: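 Single-point duplicate screen at 25 uM, then concentration-response (max 50 uM) for chemicals passing threshold. Enzyme activity of recombinant human SIRT2 measured after 1 hr by fluorescence with mobility-shift separation of product; DMSO baseline.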
# [4] = biological target: human Sirtuin 1 (SIRT1), SIRT1 (gene 23411) (UniProt Q96EB6); experiment: NVS_ENZ_hSIRT1: NovaScreen (NVS) Enzymatic Assay for human Sirtuin 1 (SIRT1) (AID 2283219)
# human Sirtuin 1 (SIRT1), SIRT1 (gene 23411), sequence (Q96EB6 whole entry, looked up): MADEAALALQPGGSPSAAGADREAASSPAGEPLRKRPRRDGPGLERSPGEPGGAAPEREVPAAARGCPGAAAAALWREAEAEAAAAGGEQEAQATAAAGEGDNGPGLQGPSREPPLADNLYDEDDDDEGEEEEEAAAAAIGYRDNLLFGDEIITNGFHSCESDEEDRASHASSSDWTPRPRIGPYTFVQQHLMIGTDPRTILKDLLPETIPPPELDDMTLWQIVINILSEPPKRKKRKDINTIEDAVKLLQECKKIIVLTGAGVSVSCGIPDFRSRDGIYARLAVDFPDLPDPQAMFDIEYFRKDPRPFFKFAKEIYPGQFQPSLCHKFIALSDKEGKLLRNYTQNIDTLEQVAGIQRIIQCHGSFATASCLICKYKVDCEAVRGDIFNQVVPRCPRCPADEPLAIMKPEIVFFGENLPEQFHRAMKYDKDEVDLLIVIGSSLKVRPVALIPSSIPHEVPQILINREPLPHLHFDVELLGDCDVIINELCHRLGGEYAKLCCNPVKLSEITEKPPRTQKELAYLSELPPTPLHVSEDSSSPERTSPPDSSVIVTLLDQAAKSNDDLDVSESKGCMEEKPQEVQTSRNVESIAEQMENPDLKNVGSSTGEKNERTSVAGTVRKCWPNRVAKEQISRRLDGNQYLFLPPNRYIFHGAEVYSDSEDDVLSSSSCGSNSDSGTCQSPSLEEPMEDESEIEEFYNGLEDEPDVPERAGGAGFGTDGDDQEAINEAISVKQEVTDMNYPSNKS
# Method in brief: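 Cell-free recombinant SIRT1 with a fluorescent substrate; substrate and product separated by electrophoretic mobility shift and read by fluorescence intensity, 1 h after dosing. Primary screen at 25 uM in duplicate; hits re-run in concentration-response up to 50 uM, relative to DMSO.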
# [5] = biological target: human Tyrosine Protein Kinase Receptor Tie-2 (Tie2), TEK (gene 7010) (UniProt Q02763); experiment: NVS_ENZ_hTie2: NovaScreen (NVS) Enzymatic Assay for human Tyrosine Protein Kinase Receptor Tie-2 (Tie2) (AID 2283225)
# human Tyrosine Protein Kinase Receptor Tie-2 (Tie2), TEK (gene 7010), sequence (Q02763 whole entry, looked up): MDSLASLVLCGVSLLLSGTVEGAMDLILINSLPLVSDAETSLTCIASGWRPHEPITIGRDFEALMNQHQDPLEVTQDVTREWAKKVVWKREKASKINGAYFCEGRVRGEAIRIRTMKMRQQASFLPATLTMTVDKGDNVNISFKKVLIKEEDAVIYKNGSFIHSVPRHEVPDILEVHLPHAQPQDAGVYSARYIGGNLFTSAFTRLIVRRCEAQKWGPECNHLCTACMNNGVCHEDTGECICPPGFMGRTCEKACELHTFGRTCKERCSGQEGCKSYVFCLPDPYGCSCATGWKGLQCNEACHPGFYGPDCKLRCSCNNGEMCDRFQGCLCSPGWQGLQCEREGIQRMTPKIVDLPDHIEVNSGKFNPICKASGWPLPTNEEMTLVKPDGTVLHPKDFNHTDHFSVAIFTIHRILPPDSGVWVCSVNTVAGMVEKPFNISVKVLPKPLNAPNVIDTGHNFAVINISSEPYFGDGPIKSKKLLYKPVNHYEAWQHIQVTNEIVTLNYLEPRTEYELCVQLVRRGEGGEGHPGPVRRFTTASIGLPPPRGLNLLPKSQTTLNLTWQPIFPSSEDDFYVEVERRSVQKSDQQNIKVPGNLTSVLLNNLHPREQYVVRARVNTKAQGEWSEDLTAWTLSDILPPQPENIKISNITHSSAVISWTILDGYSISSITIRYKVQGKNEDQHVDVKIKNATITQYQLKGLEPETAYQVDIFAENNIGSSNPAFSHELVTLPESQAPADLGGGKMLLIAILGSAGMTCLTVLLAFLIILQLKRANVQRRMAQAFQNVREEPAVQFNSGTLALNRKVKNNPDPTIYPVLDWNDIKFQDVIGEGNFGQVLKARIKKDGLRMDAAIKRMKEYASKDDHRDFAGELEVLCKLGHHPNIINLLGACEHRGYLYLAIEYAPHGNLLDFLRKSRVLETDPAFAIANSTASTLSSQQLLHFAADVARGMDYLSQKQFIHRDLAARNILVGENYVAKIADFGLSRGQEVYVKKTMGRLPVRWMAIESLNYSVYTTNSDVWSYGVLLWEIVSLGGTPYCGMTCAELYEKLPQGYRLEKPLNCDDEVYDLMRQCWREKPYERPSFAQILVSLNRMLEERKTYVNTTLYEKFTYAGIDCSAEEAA
# Method in brief: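 Substrate and product were separated by mobility shift and detected by fluorescence after a 1-hour reaction with recombinant Tie2. Chemicals passing a 25 uM single-point screen were titrated to a maximum of 50 uM. Results were normalized to DMSO baseline.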
# [6] = biological target: human Sirtuin 3 (SIRT3), SIRT3 (gene 23410) (UniProt Q9NTG7); experiment: NVS_ENZ_hSIRT3: NovaScreen (NVS) Enzymatic Assay for human Sirtuin 3 (SIRT3) (AID 2283222)
# human Sirtuin 3 (SIRT3), SIRT3 (gene 23410), sequence (Q9NTG7 whole entry, looked up): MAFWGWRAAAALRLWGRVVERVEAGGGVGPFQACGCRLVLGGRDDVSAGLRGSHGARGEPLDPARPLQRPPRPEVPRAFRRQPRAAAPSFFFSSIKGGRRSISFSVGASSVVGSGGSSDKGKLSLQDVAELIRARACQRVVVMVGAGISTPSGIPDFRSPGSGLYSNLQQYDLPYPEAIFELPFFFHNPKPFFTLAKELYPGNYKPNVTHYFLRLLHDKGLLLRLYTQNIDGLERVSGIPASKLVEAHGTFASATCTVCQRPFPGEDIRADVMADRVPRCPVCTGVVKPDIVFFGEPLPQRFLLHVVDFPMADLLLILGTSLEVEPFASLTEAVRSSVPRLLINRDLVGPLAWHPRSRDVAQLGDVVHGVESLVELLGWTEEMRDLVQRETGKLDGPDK
# Method in brief: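 Cell-free enzyme assay with recombinant protein and fluorescent substrate, product separated by electrophoretic mobility shift; read 1 hour after dosing. Screened in duplicate at 25 uM, then singleton concentration-response up to 50 uM; loss of signal versus DMSO.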
# [7] = biological target: human Protein Tyrosine Phosphatase Non-receptor Type 2 (PTPN2), PTPN2 (gene 5771) (UniProt P17706); experiment: NVS_ENZ_hPTPN2: NovaScreen (NVS) Enzymatic Assay for human Protein Tyrosine Phosphatase Non-receptor Type 2 (PTPN2) (AID 2283207)
# human Protein Tyrosine Phosphatase Non-receptor Type 2 (PTPN2), PTPN2 (gene 5771), sequence (P17706 whole entry, looked up): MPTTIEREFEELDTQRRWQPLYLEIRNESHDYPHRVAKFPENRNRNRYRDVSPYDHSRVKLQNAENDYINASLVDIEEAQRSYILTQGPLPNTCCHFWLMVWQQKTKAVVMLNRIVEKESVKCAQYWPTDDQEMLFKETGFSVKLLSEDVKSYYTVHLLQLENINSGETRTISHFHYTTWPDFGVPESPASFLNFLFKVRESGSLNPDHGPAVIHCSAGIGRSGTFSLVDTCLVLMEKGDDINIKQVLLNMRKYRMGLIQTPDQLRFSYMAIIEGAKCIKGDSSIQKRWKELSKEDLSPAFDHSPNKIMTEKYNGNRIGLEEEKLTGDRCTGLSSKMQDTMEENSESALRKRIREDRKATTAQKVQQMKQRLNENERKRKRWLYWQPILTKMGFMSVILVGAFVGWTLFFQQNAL
# Method in brief: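 Activity measured as fluorescence after mobility-shift separation of substrate and product, 1 h after compound. Duplicate single-point 25 uM primary testing, concentration series for actives; inhibition scored as signal loss relative to DMSO baseline.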
# [8] = biological target: human Protein Tyrosine Phosphatase Non-receptor Type 9 (PTPN9), PTPN9 (gene 5780) (UniProt P43378); experiment: NVS_ENZ_hPTPN9: NovaScreen (NVS) Enzymatic Assay for human Protein Tyrosine Phosphatase Non-receptor Type 9 (PTPN9) (AID 2283209)
# human Protein Tyrosine Phosphatase Non-receptor Type 9 (PTPN9), PTPN9 (gene 5780), sequence (P43378 whole entry, looked up): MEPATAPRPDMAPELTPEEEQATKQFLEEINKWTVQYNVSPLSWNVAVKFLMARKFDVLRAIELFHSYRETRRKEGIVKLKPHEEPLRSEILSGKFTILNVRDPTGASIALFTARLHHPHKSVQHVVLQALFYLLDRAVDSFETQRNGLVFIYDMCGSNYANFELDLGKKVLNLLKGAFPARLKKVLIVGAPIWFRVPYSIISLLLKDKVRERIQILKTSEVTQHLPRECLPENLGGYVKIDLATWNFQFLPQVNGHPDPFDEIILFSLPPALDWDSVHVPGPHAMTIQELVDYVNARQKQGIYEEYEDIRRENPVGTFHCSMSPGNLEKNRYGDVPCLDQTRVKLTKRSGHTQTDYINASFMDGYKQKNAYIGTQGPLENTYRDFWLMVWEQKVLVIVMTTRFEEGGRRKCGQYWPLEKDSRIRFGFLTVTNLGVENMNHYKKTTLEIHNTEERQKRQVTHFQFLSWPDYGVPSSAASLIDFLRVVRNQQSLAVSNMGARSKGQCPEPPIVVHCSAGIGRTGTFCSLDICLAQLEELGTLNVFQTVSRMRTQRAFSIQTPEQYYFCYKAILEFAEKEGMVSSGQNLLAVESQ
# Method in brief: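 Sf9-expressed enzyme in a cell-free assay, fluorescence read 1.33 h after dosing with mobility-shift separation of substrate and product. Tested at 25 uM in duplicate, then up to 50 uM; signal loss versus DMSO.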
# [9] = biological target: human Protein Tyrosine Phosphatase Non-receptor Type 6 (PTPN6), PTPN6 (gene 5777) (UniProt P29350); experiment: NVS_ENZ_hPTPN6: NovaScreen (NVS) Enzymatic Assay for human Protein Tyrosine Phosphatase Non-receptor Type 6 (PTPN6) (AID 2283210)
# human Protein Tyrosine Phosphatase Non-receptor Type 6 (PTPN6), PTPN6 (gene 5777), sequence (P29350 whole entry, looked up): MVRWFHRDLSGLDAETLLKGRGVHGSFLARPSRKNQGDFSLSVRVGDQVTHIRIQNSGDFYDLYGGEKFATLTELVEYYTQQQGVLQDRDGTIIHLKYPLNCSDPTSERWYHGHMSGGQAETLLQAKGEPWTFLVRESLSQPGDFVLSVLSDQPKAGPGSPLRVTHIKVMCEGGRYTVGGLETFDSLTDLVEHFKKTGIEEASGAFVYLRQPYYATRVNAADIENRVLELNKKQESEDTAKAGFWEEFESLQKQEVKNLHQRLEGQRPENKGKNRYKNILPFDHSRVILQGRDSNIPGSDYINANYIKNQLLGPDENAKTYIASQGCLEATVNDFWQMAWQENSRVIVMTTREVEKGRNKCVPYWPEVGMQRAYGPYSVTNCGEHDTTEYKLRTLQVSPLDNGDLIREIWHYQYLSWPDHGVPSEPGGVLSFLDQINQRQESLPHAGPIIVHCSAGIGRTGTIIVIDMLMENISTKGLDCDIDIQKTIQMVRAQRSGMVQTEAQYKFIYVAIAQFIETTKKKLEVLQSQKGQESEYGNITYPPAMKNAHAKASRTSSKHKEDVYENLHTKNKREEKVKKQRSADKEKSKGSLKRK
# Method in brief: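 Recombinant human PTPN6 from SF9 cells, enzyme activity followed by fluorescence after mobility-shift separation of substrate and product at 1.33 h. Chemicals first tested at a single 25 uM in duplicate, then confirmed across concentration series; loss of signal relative to DMSO.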
# [10] = biological target: human Raf-1 Proto-Oncogene, serine/threonine Kinase (RAF1), RAF1 (gene 5894) (UniProt P04049); experiment: NVS_ENZ_hRAF1: NovaScreen (NVS) Enzymatic Assay for human Raf-1 Proto-Oncogene, serine/threonine Kinase (RAF1) (AID 2283216)
# human Raf-1 Proto-Oncogene, serine/threonine Kinase (RAF1), RAF1 (gene 5894), sequence (P04049 whole entry, looked up): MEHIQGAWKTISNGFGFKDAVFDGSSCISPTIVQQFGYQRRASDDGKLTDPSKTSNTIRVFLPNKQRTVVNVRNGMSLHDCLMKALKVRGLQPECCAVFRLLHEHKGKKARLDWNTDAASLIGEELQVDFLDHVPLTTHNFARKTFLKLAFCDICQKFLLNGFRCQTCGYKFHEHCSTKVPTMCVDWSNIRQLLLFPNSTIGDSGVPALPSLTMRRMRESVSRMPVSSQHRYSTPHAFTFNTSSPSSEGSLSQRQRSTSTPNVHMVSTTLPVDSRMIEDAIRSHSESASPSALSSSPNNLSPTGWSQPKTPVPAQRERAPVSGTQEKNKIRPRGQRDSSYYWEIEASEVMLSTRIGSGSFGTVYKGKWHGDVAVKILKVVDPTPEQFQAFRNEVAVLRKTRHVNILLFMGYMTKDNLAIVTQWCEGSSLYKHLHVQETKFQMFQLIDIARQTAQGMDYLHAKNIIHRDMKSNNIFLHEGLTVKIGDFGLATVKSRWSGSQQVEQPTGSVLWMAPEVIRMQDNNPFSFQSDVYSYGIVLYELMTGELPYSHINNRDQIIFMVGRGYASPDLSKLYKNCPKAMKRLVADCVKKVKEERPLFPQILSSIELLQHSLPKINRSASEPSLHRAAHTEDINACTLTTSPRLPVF
# Method in brief: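 Single-point screening at 25 uM (duplicate), followed by singleton concentration-response to 50 uM maximum for chemicals exceeding threshold. Enzyme activity from fluorescent substrate-product mobility-shift separation after 1 h, relative to DMSO.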
# [11] = biological target: human Protein Tyrosine Phosphatase Receptor Type B (PTPRB), PTPRB (gene 5787) (UniProt P23467); experiment: NVS_ENZ_hPTPRB: NovaScreen (NVS) Enzymatic Assay for human Protein Tyrosine Phosphatase Receptor Type B (PTPRB) (AID 2283211)
# Method in brief: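 Recombinant human PTPRB with a fluorescent substrate, product separated by electrophoretic mobility shift; read 1 h after dosing. Primary screen in duplicate at 25 uM; actives then retested in concentration series; loss of signal versus DMSO.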
# [12] = biological target: human Tropomyosin Receptor Kinase A (TRKA), NTRK1 (gene 4914) (UniProt P04629); experiment: NVS_ENZ_hTrkA: NovaScreen (NVS) Enzymatic Assay for human Tropomyosin Receptor Kinase A (TRKA) (AID 2283224)
# Method in brief: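 Compounds were screened at 25 uM in duplicate, then concentration series to a 50 uM top for those meeting threshold (e.g. 30% inhibition). Enzyme was recombinant human TrkA, incubated 1 h. Product formation was quantified by fluorescence after mobility-shift separation.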
# [13] = biological target: human Vascular Endothelial Growth Factor Receptor 1 (VEGFR1), FLT1 (gene 2321) (UniProt P17948); experiment: NVS_ENZ_hVEGFR1: NovaScreen (NVS) Enzymatic Assay for human Vascular Endothelial Growth Factor Receptor 1 (VEGFR1) (AID 2283226)
# Method in brief: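 Kinase activity of recombinant human VEGFR1 was read by fluorescence after electrophoretic separation of product from substrate, 1 h post-dosing; initial duplicate single-point testing at 25 uM, followed by concentration-series follow-up, with DMSO as baseline.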
# [14] = biological target: human Vascular Endothelial Growth Factor Receptor 3 (VEGFR3), FLT4 (gene 2324) (UniProt P35916); experiment: NVS_ENZ_hVEGFR3: NovaScreen (NVS) Enzymatic Assay for human Vascular Endothelial Growth Factor Receptor 3 (VEGFR3) (AID 2283229)
# Method in brief: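 Chemicals first run in duplicate at 25 uM, with actives re-tested in concentration series to a top of 50 uM. Recombinant VEGFR3 activity measured after 1 h via fluorescence with mobility-shift product separation; inhibition fitted relative to DMSO.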
# [15] = biological target: human Protein Tyrosine Phosphatase Receptor Type C (PTPRC), PTPRC (gene 5788) (UniProt P08575); experiment: NVS_ENZ_hPTPRC: NovaScreen (NVS) Enzymatic Assay for human Protein Tyrosine Phosphatase Receptor Type C (PTPRC) (AID 2283212)
# Method in brief: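 Absorbance-based phosphatase activity of human PTPRC protein extracted from yeast was measured 1 h post-dosing. Compounds first tested at 25 uM in duplicate, then those passing threshold in singleton concentration series to 50 uM.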
# [16] = biological target: rabbit Imidazoline 2 Central (I2C), CKB (gene 100009085) (UniProt P00567); experiment: NVS_ENZ_rabI2C: NovaScreen (NVS) Enzymatic Assay for rabbit Imidazoline 2 Central (I2C) (AID 2283228)
# Method in brief: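 Rabbit brain membranes, cell-free; readout by filter-based scintillation counting 1.5 hours after dosing, loss of signal vs DMSO. Initial duplicate test at 25 uM, then concentration-response with 50 uM top concentration.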
# [17] = biological target: human Rho Associated Coiled-coil Containing Protein Kinase 1 (ROCK1), ROCK1 (gene 6093) (UniProt Q13464); experiment: NVS_ENZ_hROCK1: NovaScreen (NVS) Enzymatic Assay for human Rho Associated Coiled-coil Containing Protein Kinase 1 (ROCK1) (AID 2283214)
# Method in brief: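 Compounds first run in duplicate at 25 uM against recombinant human ROCK1, then followed in concentration series. Kinase activity was read 1 h post-dosing by fluorescence with mobility-shift separation, as signal loss relative to DMSO.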
# [18] = biological target: Tyrosine-protein phosphatase non-receptor type 14 (Homo sapiens) (UniProt Q15678); experiment: NVS_ENZ_hPTPN14: NovaScreen (NVS) Enzymatic Assay for human Protein Tyrosine Phosphatase Non-receptor Type 14 (PTPN14) (AID 2283206)
# Method in brief: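 Fluorescent substrate turnover by recombinant human PTPN14 was measured 0.5 h after compound addition, with substrate and product separated by mobility shift. Single-point screening at 25 uM, then concentration-response up to 50 uM for chemicals meeting threshold (e.g., 30% inhibition).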
# [19] = biological target: human Protein Tyrosine Phosphatase Non-receptor Type 4 (PTPN4), PTPN4 (gene 5775) (UniProt P29074); experiment: NVS_ENZ_hPTPN4: NovaScreen (NVS) Enzymatic Assay for human Protein Tyrosine Phosphatase Non-receptor Type 4 (PTPN4) (AID 2283208)
# Method in brief: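 Screened in duplicate at 25 uM, with hits then titrated to a top concentration of 50 uM. Recombinant Sf9-derived PTPN4 turnover was read by fluorescence with electrophoretic separation, 1.33 h after compound addition. DMSO served as baseline.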
# [20] = biological target: human SRC Proto-Oncogene, Non-receptor Tyrosine Kinase (SRC), SRC (gene 6714) (UniProt P12931); experiment: NVS_ENZ_hSRC: NovaScreen (NVS) Enzymatic Assay for human SRC Proto-Oncogene, Non-receptor Tyrosine Kinase (SRC) (AID 2283223)
# Method in brief: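 Compounds passing 30% inhibition at 25 uM (duplicate) were titrated to a top concentration of 50 uM. Enzyme activity read by fluorescence with mobility-shift substrate/product separation after 1 h; DMSO baseline.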
smiles,measurement,setting,value
O=S(=O)(O)C(F)(F)C(F)(F)C(F)(F)C(F)(F)C(F)(F)C(F)(F)F,outcome,[1],inactive
same,outcome,[2],inactive
same,AC50,[3],11.4 µM (active)
same,outcome,[4],inactive
same,outcome,[5],inactive
Cc1cc2c3c(c1)C(c1ccccc1)=N[C@@H](NC(=O)c1ccncc1)C(=O)N3CC2,outcome,[2],inactive
same,outcome,[3],inactive
same,outcome,[6],inactive
same,outcome,[5],inactive
Cc1cc(O)ccc1Cl,outcome,[7],inactive
same,outcome,[8],inactive
same,outcome,[9],inactive
Cc1cccc([N+](=O)[O-])c1,outcome,[10],inactive
same,outcome,[3],inactive
CCOCCOC(C)=O,outcome,[9],inactive
O=C(O)C(F)(F)C(F)(F)C(F)(F)C(F)(F)C(F)(F)C(F)(F)C(F)(F)C(F)(F)F,AC50,[8],25 µM (active)
same,outcome,[11],inactive
same,outcome,[1],inactive
same,outcome,[2],inactive
same,outcome,[10],inactive
same,outcome,[4],inactive
same,outcome,[12],inactive
same,AC50,[5],6.63 µM (active)
same,outcome,[13],inactive
same,outcome,[14],inactive
O=C(O)C(F)(F)C(F)(F)C(F)(F)C(F)(F)C(F)(F)C(F)(F)C(F)(F)C(F)(F)C(F)(F)F,AC50,[15],15.8 µM (active)
Nn1cnnc1,outcome,[9],inactive
Oc1ccc(C(c2ccc(O)cc2)(C(F)(F)F)C(F)(F)F)cc1,outcome,[10],inactive
same,AC50,[3],25 µM (active)
same,AC50,[4],38.7 µM (active)
same,AC50,[6],42.9 µM (active)
same,AC50,[5],36.3 µM (active)
CCCCCCCCCC[N+](C)(C)CCCCCCCCCC,AC50,[16],11.8 µM (active)
CCC(C)c1cc([N+](=O)[O-])cc([N+](=O)[O-])c1O (stereo not given),AC50,[15],25 µM (active)
CC#Cc1cc(C)nc(Nc2ccccc2)n1,outcome,[17],inactive
CCCN(CCC)N=O,outcome,[6],inactive
same,outcome,[12],inactive
same,outcome,[5],inactive
CC1=C2C[C@H]3[C@@H](CC=C4C[C@@H](O)CC[C@@]43C)[C@@H]2CC[C@]12O[C@@H]1C[C@H](C)CN[C@H]1[C@H]2C,outcome,[18],inactive
same,AC50,[19],16 µM (active)
same,outcome,[8],inactive
same,outcome,[20],inactive
same,outcome,[12],inactive
same,outcome,[5],inactive
same,outcome,[14],inactive
